# Screening data from PubChem.
# The list is not random: actives were taken first. Their share in the collection is about 2.5%.
# p53ts 39C tox: cytotoxicity in p53ts cells at nonpermissive temperature. H1299-p53A138V viability at 39C, ATP luminescence, 24 h. Potency, µM (doses to about 46.1 µM), for the others: at the highest dose activity change, negative = cell killing, hits mostly cytotoxic. 1.5% of 130,000 active; also: nearly all actives have a fitted effect of over 55% in size
# p53ts 32C tox: cytotoxicity in p53ts cells at permissive temperature. H1299-p53A138V at 32C, ATP luminescence viability, 24 h. Potency, µM (highest dose often 46.1 µM), for inactives: at the highest dose activity change, negative = cytotoxicity, hits mostly cytotoxic. 0.93% of 130,000 active. AID 924;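 also: 0% = DMSO and -100% = full killing by reference compound; nearly all actives have a fitted effect of over 55% in size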
#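 ATP-content luminescence (ATPlite) read-out after 24 h compound exposure at 32C in H1299-p53A138V cells (600/well). Tested up to 46 uM. Normalized to DMSO (0%) and 100 uM tamoxifen (100% killing); Hill-fit AC50.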
# FLuc inh: inhibitors of firefly luciferase; 2.2% of 72,000 active; AID 411; P08659; Potency, µM (titrated, usually from 57.1 µM), without a hit: at the highest dose activity change, negative = inhibition, hits mostly inhibitors; purified firefly luciferase, luminescence, 8 min; also: nearly all actives have a fitted effect of over 40% in size
# Target sequence (P08659 whole entry, looked up): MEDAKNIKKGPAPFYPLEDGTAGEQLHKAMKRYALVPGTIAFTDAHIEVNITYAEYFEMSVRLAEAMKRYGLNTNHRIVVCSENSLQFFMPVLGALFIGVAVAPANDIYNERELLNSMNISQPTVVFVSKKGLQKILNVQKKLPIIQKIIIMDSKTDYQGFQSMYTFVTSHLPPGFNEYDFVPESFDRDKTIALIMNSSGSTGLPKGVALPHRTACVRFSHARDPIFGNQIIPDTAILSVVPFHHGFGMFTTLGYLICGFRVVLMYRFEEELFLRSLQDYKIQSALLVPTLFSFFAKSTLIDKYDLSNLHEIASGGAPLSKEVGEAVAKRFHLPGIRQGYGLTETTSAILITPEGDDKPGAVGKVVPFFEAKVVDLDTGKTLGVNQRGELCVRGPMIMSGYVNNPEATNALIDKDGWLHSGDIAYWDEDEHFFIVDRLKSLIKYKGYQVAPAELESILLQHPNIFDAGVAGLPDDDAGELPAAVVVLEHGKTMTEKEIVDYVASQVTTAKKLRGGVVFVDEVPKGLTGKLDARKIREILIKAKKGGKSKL
#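 qHTS concentration-response profiling: light output of P. pyralis luciferase with luciferin and 10 uM ATP, imidazole buffer pH 7.2. Read by luminescence after 8-min room-temperature incubation.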
# The depositor's hits bear a star; ? = inconclusive; / = not tested or not shown; ! = not active in a repeat; [ ] = another dose, or the depositor's remark. Calls follow the shape of the dose curve; as a rule, active = well fitted curve in the direction sought with a large enough effect; inconclusive = small, poorly fitted or top-dose-only effect, or another doubt; inactive = no such curve, though single readings can be large; an effect the other way counts as inactive or inconclusive. Unless noted, % is scaled to controls: 0 for no effect and ±100 for the full control effect; potency is read from the fitted curve at half-maximal effect.
SMILES,p53ts 39C tox,p53ts 32C tox,FLuc inh
Cc1ccc(SC/C(O)=C(\C#N)c2nc3ccccc3s2)cc1,4.4%,?,-2.3%
O=C(NCCCn1ccnc1)c1cn(-c2ccccc2)nc1-c1ccccc1,-28.7%,?,12.6µM*
CCc1nnc2n1N(C(C)=O)C(c1ccc(C(C)(C)C)cc1)=C(C(C)=O)S2,12.6µM*,-8.2%,/
CCN1CCN(Cc2c(O)ccc3c(C)c(-c4ccccc4)c(=O)oc23)CC1,0.5%,4.8%,/
CC1CCN(c2nc(-c3ccc(C(C)(C)C)cc3)nc3ccccc23)CC1,10µM*,15.8µM*,/
COc1ccc(NC(=O)c2nc(S(=O)(=O)Cc3ccc(C)cc3)ncc2Cl)cc1,6.31µM*,?,/
O=C(COc1ccc(Cl)cc1)Nc1ccc(Cl)cn1,-4.6%,-21.3%,-23.5%
COC(=O)c1ccc2nc(Nc3nc4ccc(F)cc4s3)sc2c1,-4.1%,-21.2%,/
CCCCN(CCCNC(=O)c1cc(Nc2ccc(OC)cc2)nc2ccccc12)Cc1ccccc1,-25.8%,-8.4%,/
CN(C)CCN1C(=O)CC[C@]2(C)C1=CC[C@@H]1[C@@H]2CC[C@]2(C)[C@H]1CC[C@]2(C)O,14.0%[9.22 µM],-9.7%[9.22 µM],2.1%[11.4 µM]
Cc1nn2cc(-c3ccccc3)nc2s1,10µM*,10µM*,10µM*
Cc1nnc(SCCn2c(N3CCC(C)CC3)nc3c2c(=O)n(C)c(=O)n3C)s1,14.1%,11.3%,0.7%
CC1CCN(c2ccc(-c3cccc(NS(=O)(=O)c4ccc(F)cc4F)c3)nn2)CC1,12.6µM*,15.8µM*,/
CC(=O)O[C@H]1C(=O)[C@@]2(C)[C@H]([C@H](OC(=O)c3ccccc3)[C@]3(O)C[C@H](OC(=O)[C@H](O)[C@@H](NC(=O)c4ccccc4)c4ccccc4)C(C)=C1C3(C)C)[C@]1(OC(C)=O)CO[C@@H]1C[C@@H]2O,36.4%,17.3%,15.8µM*
Cc1cc(C)c2nc(N3CCCC(C(=O)NCc4cccc(Cl)c4)C3)sc2c1 (stereo not drawn),?,-11.5%,/
COc1ccc(-c2ccc(SCC(=O)N3CCOCC3)nn2)cc1,?,?,12.6µM*
Cc1ccc(S(=O)(=O)Nc2cccc(-c3ccc(N4CCC(C)CC4)nn3)c2)s1,3.98µM*,12.6µM*,/
Cc1ccc(-c2ccc(=O)n(CC(=O)NCCc3ccc(Cl)cc3)n2)cc1,-21.2%,-0.6%,/
CCOc1ccc(NC(=O)c2ccncc2)cc1,-6.7%,-14.7%,-10.5%
COc1cccc(Nc2ncc3nc(-c4ccccc4)c(=O)n(Cc4cccs4)c3n2)c1,5.8%,-20.7%,1.9%[11.4 µM]
CCN(CC)CC[n+]1ccc2c(C)c3[nH]c4ccc(O)cc4c3c(C)c2c1,10.2%[9.22 µM],8.7%[9.22 µM],-0.4%[11.4 µM]
Cc1cccc(NC(=O)c2cnc3sccn3c2=O)c1,10µM*,7.94µM*,10µM*
COc1ccccc1N1CCN(CC(O)COc2cc(C)cc(C)c2)CC1 (stereo not drawn),-17.7%,-4.6%,/
CN(Cc1ccco1)c1nc(-c2ccccc2C(F)(F)F)nc2ccccc12,-3.3%,11.3%,-0.7%[2.29 µM]
O=C(/C=C/Nc1cccc(O)c1)c1ccccc1,7.94µM*,3.98µM*,2µM*
SMILES,p53ts 39C tox,p53ts 32C tox,FLuc inh
CCOC(=O)c1c(NC(=O)c2cc(=O)c3c(C)cc(C)cc3o2)sc(C(C)=O)c1C,-9.9%,4.9%,/
O=c1c(CCc2ccccc2)nc2cnc(N3CCNCC3)nc2n1Cc1ccc(F)cc1,12.6µM*,1.7%,1.0%[11.4 µM]
Cc1ccc(S(=O)(=O)CCC(=O)OCC(=O)N2CC(=O)Nc3ccccc32)cc1,-1.5%,17.1%,-1.7%
CCOC(=O)c1sc(-c2ccc(OC)cc2)cc1N,?,-23.9%,12.6µM*
Fc1ccc(-c2nnc(-c3ccc(Cl)cc3Cl)o2)cc1,12.6µM*,5.01µM*,1.26µM*
CCN1CCN(c2cc(C)c3cc(NC(=O)c4ccccc4F)ccc3n2)CC1,-23.5%,-6.7%,/
COc1ccc(C(=O)c2oc3ccccc3c2N)cc1,-14.0%,-10.3%,-22.0%
Cc1cc(N2CCN(C)CC2)nc2ccc(NC(=O)Nc3ccc(F)cc3F)cc12,?,-15.0%,/
Clc1ccc(-c2nnc(-c3ccccc3)o2)c(Cl)c1,10µM*,7.94µM*,2µM*
CCN(C(=O)c1cc2cc3ccc(C)cc3nc2o1)c1ccc(OC)cc1,8.4%,12.8%,-1.3%
C=C(C)C(=O)OCCCCCC,-10.5%,2.6%[1.84 µM],/
Clc1ccccc1C(c1ccccc1)(c1ccccc1)n1ccnc1,25.1µM*!,35.0%[20.6 µM],4.8%[25.5 µM]
CCNC(=O)[C@@H]1O[C@@H](n2cnc3c(N)nc(NCCc4ccc(CCC(=O)O)cc4)nc32)[C@H](O)[C@@H]1O,11.3%,12.7%,-7.6%
CCOC(=O)c1ccccc1NC(=O)CSc1ncc(C(=O)OCC)c(N)n1,-2.4%,-3.0%,5.7%
Cc1noc(C)c1-c1nc(Nc2ccc(F)cc2)c2ccccc2n1,-0.5%,1.7%,1.8%[2.29 µM]
Cc1nn(Cc2ccc(Cl)c(Cl)c2)c(C)c1NC(=O)c1cc(-c2ccc3c(c2)OCO3)on1,?,20µM*,-0.3%
OC1c2ccccc2-c2nc3ccccc3cc21 (stereo not drawn),10µM*,?,/
C[N+](C)(C)CCN[N@@+]1(C)CCCc2ccccc21,8.6%[9.22 µM],0.7%[9.22 µM],1.8%[11.4 µM]
CCCCN(CC)CCNC(=O)Cn1c(=O)c2cccn2c2cccnc21,-5.0%,-2.3%,/
CC(C)(C)c1ccc(OCCSc2nc(-c3cccs3)nc3cc(=O)[nH]n23)cc1,-0.7%,12.0%,/
Clc1ccc(-n2ncc3c(NCc4ccco4)ncnc32)cc1,/,/,3.98µM*
Cc1ccc(C)c(NC(=O)c2nc(S(=O)(=O)Cc3ccc(F)cc3)ncc2Cl)c1,3.98µM*,?,/
[N-]=[N+]=NCC1OC(n2cnc3c(=O)[nH]c(N)nc32)C(O)C1O (stereo not drawn),8.2%,-10.4%,/
COc1nc(-c2ccc(C)cc2)ccc1-c1noc(-c2ccccc2Br)n1,-10.7%,-5.3%,/
C[C@@H](c1ccccc1)N1C(=O)[C@H]2[C@@H]3[C@H](O)C=CC(=O)[C@H]3CC[C@H]2C1=O,6.3%[9.22 µM],8.7%[9.22 µM],1.3%[11.4 µM]
SMILES,p53ts 39C tox,p53ts 32C tox,FLuc inh
Cc1cc(C)cc(NC(=O)CCS(=O)(=O)c2ccc3c(c2)oc(=O)n3C)c1,22.9%,3.0%,/
CS(=O)(=O)N1CCc2cc(C(=O)Nc3ccc(Cl)c(C(F)(F)F)c3)ccc21,?,-11.8%,/
O=C(Nc1ccc(-c2nc3cccnc3s2)cc1)c1ccc(Br)o1,-3.6%,-11.3%,-7.3%
CCCC(=O)Nc1cc2nn(-c3ccc(OC)cc3)nc2cc1C,-3.7%,-13.1%,/
O=C(CCCc1ccccc1)c1ccc2c(c1)OCCO2,11.2µM*,7.94µM*,/
CCc1ccc(-c2cn3nc(CC)sc3n2)cc1,6.31µM*,12.6µM*,/
CN1CCc2ccccc2[C@@H]1Cc1ccccc1NC(=O)c1sc2ccccc2c1Cl,8.2%[9.22 µM],-8.4%[9.22 µM],-2.7%[11.4 µM]
Cc1nc2cnc(N3CCN(C)CC3)nc2n(-c2ccccc2)c1=O,-0.5%,1.0%,-1.6%[11.4 µM]
COc1cc(OC)c(NC(=O)c2noc3c2CSc2ccccc2-3)cc1Cl,-0.4%,2.7%,/
CCN(c1ccccc1)C(CNS(=O)(=O)c1ccccc1)c1ccccc1 (stereo not drawn),?,22.7%,/
Cc1cc(OCC(=O)Nc2ccc(-c3nc4cc(Cl)ccc4o3)cc2)cc(C)c1Cl,14.7%,0.6%,/
Cc1cc(C)n(-c2ccc(C(=O)NCc3ccc4c(c3)OCO4)cc2)n1,-1.8%,5.4%,-29.6%
COC(=O)c1c(SCC(=O)Nc2ccccc2C(F)(F)F)[nH]c2ccc(Cl)cc2c1=O,-25.4%,?,/
